Compound activity deposited in PubChem BioAssay by The Scripps Research Institute Molecular Screening Center.
Sampled rows, rich in hits. Any-hit rate of the full collection: about 2%.
CHO-K1 Ca antag: counter-screen for M1 antagonists: effect in parental CHO-K1 cells | ATP-induced calcium, Fluo-8 fluorescence | inhibition, % at 3 µM | 0.6% of 360,000 active | AID 602250;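 active = inhibition above a per-plate cutoff, the plate's mean sample inhibition plus 3 SD, cut at about 24% in these data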
M4 ag: CHRM4 agonism in calcium assay | CHO-K1 hM4/Gqi5, Fluo-8 calcium fluorescence; vehicle 0%, full acetylcholine response 100% | 0.14% of 360,000 active | activation, % at 3 µM | AID 624127 | P08173;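 active = activation above the run mean over all test wells plus 3 SD, cut at about 32% in these data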;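 also: peak over basal fluorescence ratio per well then scaled between controls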
Target sequence (P08173 whole entry, looked up): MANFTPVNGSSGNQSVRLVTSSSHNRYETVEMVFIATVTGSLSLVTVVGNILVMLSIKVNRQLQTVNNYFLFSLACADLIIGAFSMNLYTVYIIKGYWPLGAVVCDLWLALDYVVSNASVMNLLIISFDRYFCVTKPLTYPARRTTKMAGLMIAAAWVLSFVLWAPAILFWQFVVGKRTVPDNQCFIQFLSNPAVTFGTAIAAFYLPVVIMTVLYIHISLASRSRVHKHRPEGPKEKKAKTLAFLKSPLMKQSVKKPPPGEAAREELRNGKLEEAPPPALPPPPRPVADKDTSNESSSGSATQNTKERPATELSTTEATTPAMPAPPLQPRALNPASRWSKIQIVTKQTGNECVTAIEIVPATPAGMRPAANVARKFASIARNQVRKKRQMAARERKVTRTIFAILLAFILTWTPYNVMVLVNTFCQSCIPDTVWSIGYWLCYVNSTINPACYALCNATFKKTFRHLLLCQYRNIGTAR
M1 PAM parental: nonselective activator or artifact in parental CHO-K1 calcium assay; ATP EC20, Fluo-8 calcium fluorescence; 0% at ATP EC20, 100% at ATP max; activation, % at 3 µM; 0.02% of 360,000 active; AID 602247;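 active = activation above the run cutoff, the mean activation of all test compounds plus 3 SD, cut at about 40% in these data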;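 also: peak over basal fluorescence ratio in a 140 s read after ATP addition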
CHRM4 antagonist: antagonists of human muscarinic M4 receptor (CHRM4). P08173. CHO-hM4 cells, ACh EC80, Fluo-8 calcium fluorescence. inhibition, % at 3 µM. 0.73% of 360,000 active;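 active = inhibition above its plate's cutoff, the mean inhibition of sample wells plus 3 SD, cut at about 27% in these data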
CHRM4 PAM: positive allosteric modulators of human muscarinic M4 receptor | CHO-K1 hM4/Gqi5, Fluo-8 calcium fluorescence, ACh EC20; 0% = ACh EC20, 100% = maximal ACh | 0.4% of 360,000 active | activation, % at 3 µM;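 active = activation above its plate's cutoff, the mean activation of sample wells plus 3 SD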
M1 ag parental: nonselective activator or artifact in parental CHO-K1 cells | 0.48% of 360,000 active | Fluo-8 calcium fluorescence; scaled to maximal ATP response, vehicle zero | activation, % at 3 µM | AID 602248; in the data active = activation above about 15%;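 also: untransfected CHO-K1 host cells lacking M1 receptor as counterscreen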
Hits are given with their value; . = inactive; / = no result given.

SMILES	CHO-K1 Ca antag	M4 ag	M1 PAM parental	CHRM4 antagonist	CHRM4 PAM	M1 ag parental
COC(=O)c1ccc(CN2CCCC(CCC(=O)NCc3ccc(C)o3)C2)cc1 (centres undefined)	.	.	.	59	.	.
O=C(Cc1ccccc1)N/N=C/c1cc(Br)c(Br)o1	.	.	.	.	28	.
COCCCN1C(=O)c2ccc(C(=O)OCC(=O)N3CCN(c4ccccc4)CC3)cc2C1=O	.	.	.	.	.	.
Cc1cc(C(=O)CSc2nc3ccc(Cl)cc3[nH]2)c(C)n1CC1CCCO1 (centres undefined)	.	.	.	31	.	.
CCc1nc2ccc(C(=O)Nc3ccc4c(c3)OCC(=O)N4)cn2c1N(C)Cc1nccn1C	.	.	.	.	.	.
Cc1ccc([N+](=O)[O-])cc1S(=O)(=O)Nc1ccc(N2CCOCC2)cc1	.	.	.	.	.	.
CCCCOc1ccc(C(=O)NCCN2CCC(n3c(=O)[nH]c4ccccc43)CC2)cc1	.	.	.	58.6	.	.
O=[N+]([O-])c1ccc(NC(=S)NCCc2ccc(F)cc2)cc1	37.9	.	.	.	.	.
COc1ccc(CCNC(=O)COC(=O)c2cc(S(=O)(=O)NCc3ccccc3)ccc2O)cc1OC	.	.	.	.	32	.
CCNS(=O)(=O)c1ccc(CCC(=O)Nc2ccc(C(=O)OC)cc2)cc1	.	.	.	.	29.0	.
O=C(Cn1c(=O)oc2cc(S(=O)(=O)N3CCCCCC3)ccc21)NC1CCCCC1	.	.	.	.	17	.
CCOC(=O)C1CCN(CC(C)(C)NS(=O)(=O)c2ccccc2)CC1	.	.	.	.	.	19
Cc1cc(C(=O)N/N=C2\CC(=O)CC(C)(C)C2)c2ccccc2n1	26	.	.	.	.	.
CC(C(=O)NC(=O)NC1CCCCC1)N1CCN(C(c2ccccc2)c2ccccc2)CC1 (centres undefined)	.	.	.	37.5	.	.
O=C(NNC(=O)c1n[nH]c2ccccc12)c1ccccc1	.	.	.	.	.	.
CN1CCN(C(=O)C[C@H]2CC[C@H]3[C@@H](COC[C@@H](O)CN3C(=O)C3CCCC3)O2)CC1	/	.	/	.	.	/
COc1ccc2c(ccn2S(=O)(=O)c2ccccc2)c1	.	.	.	.	.	.
CCOc1cc(CNn2cnnc2)cc(Br)c1OCC(=O)NC(C)(C)C	.	.	.	.	.	.
CCN(Cc1ccccc1)C(=O)CCS(=O)(=O)c1ccc2c(c1)n(C)c(=O)c(=O)n2C	.	.	.	.	.	.
CC(C)CC(=O)Nc1cccc(C(=O)Nc2ccccc2C(=O)O)c1	.	.	.	.	30	.
Cc1cc(C)c2c(=O)n(CC(=O)Nc3ccc(Cl)cc3)sc2n1	.	61	.	31	.	.
CC(C)(C)c1ccc(S(=O)(=O)NNC(=O)C2CCN(Cc3cccc(F)c3)CC2)cc1	.	.	.	.	.	23
O=C(Oc1ccc(C(=S)N2CCOCC2)cc1)c1cccc([N+](=O)[O-])c1	29.3	.	.	.	.	.
CCC1=NN(C(=O)COc2ccccc2)C(O)(c2ccc(Br)cc2)C1 (centres undefined)	.	.	.	.	.	21.5
CCOC(=O)C1CCN(S(=O)(=O)c2ccc3[nH]c(=O)c(=O)[nH]c3c2)CC1	.	.	.	.	.	.
SMILES	CHO-K1 Ca antag	M4 ag	M1 PAM parental	CHRM4 antagonist	CHRM4 PAM	M1 ag parental
CCOc1cc(CNn2cnnc2)cc(Br)c1OCC(=O)NC1CCCCC1	29	.	.	.	.	.
c1ccc2c(c1)CCCc1cc(NCCN3CCOCC3)nnc1-2	.	.	.	34	.	.
Cc1cccc(OCC(=O)NCC(=O)N/N=C/c2cc(Br)ccc2OCc2ccccc2)c1	.	.	.	.	.	18.4
O=C(O)COCC(=O)Nc1ccc(OCCc2ccccc2)cc1	.	.	.	.	.	.
CNc1ccccc1NC(=O)CCn1c(=S)oc2ccccc21	.	.	.	.	.	.
C/C(=N\NC(=O)Cc1ccc(Cl)c(Cl)c1)c1cccnc1	44.0	.	.	.	.	.
CC1=CC(=O)C(C(C)=Nc2ccccc2Cl)C(=O)O1 (centres undefined)	.	.	.	.	.	.
Cn1c(=O)oc2cc(S(=O)(=O)N3CCCC(C(=O)NCc4cccs4)C3)ccc21 (centres undefined)	27	.	.	.	.	.
O=c1c2ccccc2nc(SCc2cccc(F)c2)n1-c1cccc(S(=O)(=O)N2CCCC2)c1	27	.	.	.	.	.
COC(=O)CCn1c(C)cc(C(=O)COc2ccccc2C(N)=O)c1C	.	.	.	.	.	17.6
CC(C)NS(=O)(=O)c1ccc(OCC(=O)Nc2cccc(F)c2)cc1	.	.	.	.	.	.
Cn1c(/C(C#N)=C/c2ccc(-c3ccc(S(N)(=O)=O)cc3)o2)nc2ccccc21	.	.	.	.	.	21.7
O=C(N=C1SC2CS(=O)(=O)CC2N1c1cccc(Cl)c1Cl)C1CC1 (centres undefined)	.	.	.	.	.	.
Cc1onc(-c2ccccc2Cl)c1C(=O)N1CCOC12CCN(c1cccc(F)n1)CC2	.	.	.	.	.	.
CCCCCCN1CCN(C2CN(Cc3cn(CCCC(=O)OC)nn3)S(=O)(=O)C2)CC1 (centres undefined)	.	.	.	.	.	.
CC(C)CN(Cc1c(O)ccc2c3c(c(=O)oc12)CCC3)CC(C)C	.	.	.	28	.	.
COc1cc(/C=C/C(=O)O)cc(S(=O)(=O)NC2CCCC2)c1OC	.	.	.	98	.	.
CCN(CC(=O)Nc1cc(S(=O)(=O)N2CCOCC2)ccc1C)Cc1ccccc1	.	.	.	.	.	.
COc1ccc(CN2CCCC(C(=O)c3ccc(SC)cc3)C2)cc1Cn1cccn1 (centres undefined)	.	.	.	37	.	.
O=C(NC1(C(=O)O)CCCC1)c1ccccc1	.	.	.	.	16	.
CN1CCN(S(=O)(=O)c2ccc(NC(=O)c3cccc(S(=O)(=O)N4CCCC4)c3)cc2)CC1	.	.	.	37	.	.
O=Nc1ccc(NOC(=O)c2ccccc2Br)cc1	.	.	.	.	.	.
Cc1ccc(CN2C(=O)CCC2C(=O)NC2CC2)cc1 (centres undefined)	.	.	.	.	26	.
Cc1nc2c(s1)sc1ccccc12	24	.	.	.	.	.
